Experimental data taken from PubChem BioAssay AID2472 (National Center for Advancing Translational Sciences (NCATS), 2010).
Screen size: about 290,000 compounds; about 2,000 (0.69%) were called active. The entries come from a sample that favours actives as a whole. Unmarked numbers belong to inactive results. No stated cut-off is given here; in the data, active means activity change below about -30%; inactive means the rest, inconclusive results apart.

Experiment: qHTS Assay for Inhibitors of Fructose-1,6-bisphosphate Aldolase from Giardia Lamblia: Coupling assay counterscreen
Details: coupling enzyme system counterscreen, AmpLite Red fluorescence; at 58.2 µM (top of the series)
How it was run: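 Activity here indicates interference with the coupling reaction, not aldolase inhibition. Compounds at 57.5 uM final met coupling enzymes for 10 min at RT; substrate and AmpLite Red detection followed, with a 525/598 nm fluorescence read after 20 min.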
On the % scale 0 is the no-effect control and ±100 the full control effect.

Row | SMILES | activity change, negative = inhibition
1 | Cc1ccccc1NC(=O)N1CCCC1C(=O)NCc1ccccc1 (stereo not drawn) | 2.24%
2 | CCCc1c(C(=O)Nc2ccc(F)cc2)cnn1-c1ccccc1 | -6.8%
3 | NCCCNCCCCN(CCCN)/[N+]([O-])=N/O | 1%
4 | CCN1C(=O)c2cccc3c(N)ccc1c23 | -57.1% (active)
5 | CN(C)c1ccc(-c2nc(NCCN3CCOCC3)c3ccccc3n2)cc1 | -0.456%
6 | Cc1ccc(-c2ccc(/C=N/NC(=O)CN3CCOCC3)o2)cc1[N+](=O)[O-] | -44% (active)
7 | CCN(CC)c1ccc2oc(=O)c(C)nc2c1 | -46.3% (active)
8 | CN(C)c1ccc(S(=O)(=O)NCC(=O)NCC2CCCCC2)cc1[N+](=O)[O-] | -0.658%
9 | CN1C(=O)c2cccc3c(N)ccc(c23)C1=O | 0.398%
10 | Cc1ccc(CNC(=O)Cn2cnc(S(=O)(=O)N3CCCCC3)c2)o1 | 0.0578%
11 | c1ccc2c(Nc3ccncc3)nc(-c3ccc4c(c3)OCO4)nc2c1 | -0.804%
12 | CNC(=O)N1c2ccccc2C=Cc2ccccc21 | -0.0842%
13 | CCCCN(CC)C(=O)C1CCCN(S(=O)(=O)c2cccc3nsnc23)C1 (stereo not drawn) | -1.17%
14 | O=[N+]([O-])c1ccc(N=Cc2c(O)ccc3ccccc23)cc1 | -37.8% (active)
15 | O=C(CN1C(=O)COc2ccccc21)NCCN1CCc2ccccc2C1 | -31.2% (active)
16 | CC(C)(C)c1ccc(NC(=O)NCc2ccco2)cc1 | -0.174%
17 | CCSc1nsc(NC(=O)Nc2cccc(C(C)=O)c2)n1 | -3.71%
18 | Cc1ccc(/C=C(\C#N)C(=O)Nc2cccc3ncccc23)o1 | -39% (active)
19 | COc1ccc(C(=O)N2CCC3(CC2)CCN(c2ccccn2)CC3)cc1 | -4.93%
20 | COc1cccc([C@@H]2Oc3ccc(Br)cc3C(=O)[C@H]2OC(=O)NCc2ccc3c(c2)OCO3)c1 | 1.06%
21 | COc1cccc(-n2cc3c(c2-c2ccccc2)c(=O)n(C)c(=O)n3C)c1 | -16.5%
22 | CCCCCCCCCc1ccc(OCCOCCOCCOCCOCCOCCOCCOCCOCCO)cc1 | 0.692%
23 | CC(=O)Nc1ccc(OCC(=O)NCc2ccc(C)cc2)cc1 | 0.378%
24 | CCOC(=O)CSc1nccc(N(C)C)c1C#N | -0.791%
25 | O=C(/C=C/c1ccc(N2CCOCC2)cc1)c1ccccc1 | -2.68%
26 | CCCCC/C=C\C/C=C\C/C=C\CCCCCCC(N)=O | 2.69%
27 | CN1CCN(/N=C2/C(=O)Nc3ccc([N+](=O)[O-])cc32)CC1 | -19.1%
28 | COc1ccc(CCC(C)N2CCc3ccccc3C2)cc1 (stereo not drawn) | -2.37%
